Compound activity as filed in PubChem.
Rows were chosen to be rich in hits. Some 3.4% of all compounds tested hit in one or more screens of this group.
rRNA inh HTS – reduced GFP signal of wild-type E. coli, primary screen, bacterial rRNA inhibitor project, GFP/RFP fluorescence, OD600, single point; actives 1.6% (n = 350,000); GFP signal change (wild-type ribosome), % (test concentration not listed); E. coli WT GFP vs humanized-ribosome RFP mutants, 24 h; hits give low values; DMSO median 0, no signal -100; AID 720706, 2013;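 active means significant combined selectivity score with lowered wild-type GFP, culture density cut under 30%, mutant RFP and density less affected; inactive means any of these conditions unmet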
EWS-Fli inh – EWS/Fli-driven NR0B1 reporter inhibitors, primary screen, A673 cells, NR0B1 luciferase, luminescence, MLPCN library | actives 0.67% (n = 350,000) | inhibition, % at 12.6 µM | viability-normalised;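 active means mean inhibition of at least 50% after viability correction, with every replicate also passing that limit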;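 further: firefly luciferase signal divided by Alamar Blue viability fluorescence both relative to DMSO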
PAX8 inh HTS – inhibitors of PAX8-driven TPO luciferase reporter, primary screen, RMG-I cells, single concentration | SteadyGlo, 24 h | inhibition, % at 12.6 µM | actives 1.2% (n = 360,000);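 active means mean replicate inhibition at least 60% with every replicate also reaching 60%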;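 further: luciferase light reporting Pax8 driven TPO promoter activity; plate controls were median of neutral control wells for no effect and mitoxantrone controls for full effect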
LGR2 inh – inhibitors of bursicon-induced LGR2 CRE-luciferase signal, primary screen, cell-based, HEK293, CRE-luciferase reporter, bursicon stimulation | Drosophila bursicon receptor LGR2 (rickets) | bursicon-stimulated, 4 h | inhibition, % at 9.99 µM | actives 0.35% (n = 380,000);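 active means drop in luminescence signal, shown as inhibition above about 50% in the replicate tests, limit read from the data, passing the limit was not always enough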;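 further: agonist challenge used bursicon conditioned medium at about half maximal strength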
SIRT5 block – SIRT5 desuccinylase inhibitors, primary screen, biochemical, fluorescence imaging, single point, set 5; Purified SirT5, succinyl-peptide AMC, trypsin-coupled fluorescence; inhibition, % at 15 µM; actives 1.1% (n = 330,000); AID 652115, 2013; in the data active means inhibition above about 15%
Target sequence (Q9NXA8 whole entry, looked up): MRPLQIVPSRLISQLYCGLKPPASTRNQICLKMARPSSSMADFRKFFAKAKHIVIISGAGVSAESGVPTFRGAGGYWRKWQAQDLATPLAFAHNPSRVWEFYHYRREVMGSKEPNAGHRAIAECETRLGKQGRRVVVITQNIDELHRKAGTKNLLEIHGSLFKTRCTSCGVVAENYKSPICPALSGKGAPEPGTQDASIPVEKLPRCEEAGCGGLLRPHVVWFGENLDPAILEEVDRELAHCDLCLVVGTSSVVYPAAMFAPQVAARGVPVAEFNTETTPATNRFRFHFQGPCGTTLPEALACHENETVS
PGC1a acetyl inh – inhibitors of PGC1a acetylation signal, primary screen, cell-based, U2OS, AlphaScreen, inhibitor mode; AlphaScreen anti-acetyl-lysine; with virally co-expressed GCN5 acetyltransferase; inhibition, % at 15.6 µM; actives 0.17% (n = 350,000);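 active means every replicate shows inhibition of at least 40%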;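 further: 0% = neutral control wells and 100% = positive control wells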
An asterisk follows results filed as active; ? = inconclusive; . = no result given; ! = not confirmed by another sample.

SMILES | rRNA inh HTS | EWS-Fli inh | PAX8 inh HTS | LGR2 inh | SIRT5 block | PGC1a acetyl inh
C[C@@H]1CN([C@H](C)CO)C(=O)Cc2cc(NS(C)(=O)=O)ccc2O[C@@H]1CN(C)CC1CC1 | 1 | -1 | -10 | 11 | 17* | -6
OC[C@@H]1[C@@H](c2ccccc2)C(c2ccccc2)=NN1c1ccccc1 | -21 | 15 | 20 | -1 | 1 | -14
O=C(c1cccnc1)n1nc(NCc2ccccc2)nc1NCc1ccccc1 | -35* | -24 | 8 | -4 | 0 | -4
Cn1cc(CN2CCCC(C(=O)c3cc(F)ccc3F)C2)c2ccccc21 (stereo not drawn) | -10 | 14 | 7 | 3 | 1 | -6
C[C@@H]1CCCCO[C@H](CN(C)C(=O)Nc2ccc(C(F)(F)F)cc2)[C@H](C)CN([C@H](C)CO)C(=O)c2cc(NS(=O)(=O)c3ccccc3)ccc2O1 | -2 | -1 | 50 | 17 | 0 | 1
CC(N)=Nc1ccc([N+](=O)[O-])cc1 | . | . | -5 | 11 | . | 7
O=C(O)c1ccc(Oc2ccc([N+](=O)[O-])cc2)c([N+](=O)[O-])c1 | -9.6* | 9 | -25 | 17 | -3 | 14
COc1ccc(S(=O)(=O)N[C@@H]2C=C[C@@H](CC(=O)N3CCN(c4ccccc4)CC3)O[C@H]2CO)cc1 | 3 | -4 | 3 | 22 | 1 | 3
c1ccc2c(-c3ccc(OCCN4CCCCC4)cc3)c(-c3ccsc3)sc2c1 | -49 | 22 | 2 | -4 | -8 | -1
COc1ccc(S(=O)(=O)N(C)C[C@H]2Oc3ccc(NC(=O)NC4CCCCC4)cc3C(=O)N([C@H](C)CO)C[C@@H]2C)cc1 | 0 | 6 | -4 | 22 | 20*! | 0
COc1ccc(S(=O)(=O)N(C)C[C@@H]2Oc3c(NC(=O)c4ccncc4)cccc3C(=O)N([C@@H](C)CO)C[C@H]2C)cc1 | -2 | -5 | . | -2 | 17* | 6
Cc1ccc2c(c1)sc(=NC(=O)C1CC1)n2C | -2 | -82 | -130 | -57 | -6 | -6
O=C(N[C@@H]1CC[C@H](CCNS(=O)(=O)c2ccc(F)cc2)O[C@H]1CO)c1ccccn1 | 1 | 5 | -14 | -12 | -1 | -5
O=c1[nH]c(CN2CCN(S(=O)(=O)/C=C/c3ccccc3)CC2)nc2ccccc12 | -2 | 9 | 10 | 9 | 16* | -1
CO[C@@H]1CN(C)C(=O)c2cc(C#N)ccc2OC[C@H]2O[C@H](CC[C@H]2OC)CCN(C)C(=O)[C@H]1C | 5 | -2 | 0 | -20 | -1 | 1
CCOC(=O)Nc1nc2ccc(Cn3cccc3)cc2[nH]1 | 5 | 51* | . | -33 | 2 | .
C[C@H](CO)N1C[C@H](C)[C@H](CN(C)C(=O)Nc2ccccc2)Oc2cc(C#C[C@@H](C)O)ccc2S1(=O)=O | 1 | 10 | -5 | -2 | 1 | 6
Cc1ccc(-c2ccc([C@H]3[C@@H](CO)N4C(=O)CN(C(=O)c5cccnc5)C[C@H]34)cc2)cc1 | -1 | -4 | 2 | 9 | 4 | -7
Cc1cccc(C)c1NC(=O)CN(C)C(C)C(=O)Nc1ccccc1-c1ccccc1 (stereo not drawn) | -25* | 17 | -3 | 3 | 4 | .
COc1ccc(NC(=O)Nc2ccc3c(c2)C(=O)N([C@H](C)CO)C[C@@H](C)[C@@H](CN(C)C(=O)c2ccccc2)OCCCC[C@H](C)O3)cc1 | 0 | 0 | 9 | -2 | 0 | -2
Cc1noc(C)c1NC(=O)Nc1ccc2c(c1)CC(=O)N([C@H](C)CO)C[C@H](C)[C@H](CN(C)C(=O)Nc1ccc(F)cc1)O2 | 6 | -6 | -19 | 6 | -3 | 0
NS(=O)(=O)c1ccc(CCNC(=O)c2ccc(C#CC3(O)CCCCC3)cc2)cc1 | -13 | 19 | ? | 12 | 112* | .
COc1cc(OC)c2c(-c3cccc(-c4sccc4C(C)=O)c3)cc(=O)oc2c1 | -3 | 56* | 84* | 20 | 6 | -3
CC(=O)N(C)C[C@@H]1Oc2cc(-c3ccccc3C)ccc2S(=O)(=O)N([C@H](C)CO)C[C@@H]1C | -2 | -9 | . | 4 | -3 | 1
CCOC(=O)/C(=N/Nc1ccc(OC)cc1)Sc1nnc(CCc2ccccc2)n1-c1ccccc1 | -13 | 9 | -17 | -2 | 22* | .
SMILES | rRNA inh HTS | EWS-Fli inh | PAX8 inh HTS | LGR2 inh | SIRT5 block | PGC1a acetyl inh
Cc1ccccc1CS(=O)(=O)c1nnc([C@H](Cc2ccccc2)NC(=O)OC(C)(C)C)o1 | 14 | 40 | . | 22 | -1 | 55*
N#Cc1c(SCC(=O)Nc2nncs2)sc2c(O)cc(=O)[nH]c12 | 9 | 9 | 10 | -19 | 43* | -6
CCS(=O)(=O)N1CCCCN2[C@@H](CO)[C@H](c3ccc(C#Cc4ccccc4OC)cc3)[C@@H]2C1 | 3 | . | 1 | -17 | 0 | -3
C[C@@H]1CN([C@H](C)CO)C(=O)c2cc(NC(=O)CCCN(C)C)ccc2O[C@@H]1CN(C)S(=O)(=O)c1cccs1 | 4 | 12 | . | -1 | -5 | -18
Cc1ccccc1OCc1nnc(SCc2cc(=O)[nH]c3ccccc23)n1-c1ccccc1 | 7 | 12 | 71* | 14 | -4 | -11
CCC(=O)N1N=C(c2cccs2)CC1c1ccc(C)cc1 (stereo not drawn) | -32 | 11 | 22 | 2 | 2 | 0
C[C@@H]1CN([C@@H](C)CO)C(=O)c2cc(NC(=O)C3CC3)ccc2O[C@@H]1CN(C)Cc1ccc(Cl)c(Cl)c1 | -13 | 57*! | 18 | 29 | 6 | -9
C[C@H](CO)N1C[C@H](C)[C@H](CN(C)CC2CCCCC2)OCCCC[C@H](C)Oc2ccc(NC(=O)Nc3cccc4ccccc34)cc2C1=O | -21 | 92* | 3 | -4 | 5 | -2
COc1ccc(CNc2nc3c(c(=O)n(Cc4ccc(F)cc4)c(=O)n3C)n2C)cc1 | 5 | . | 71* | 15 | -4 | -3
CCOC(=O)c1cc([N+](=O)[O-])cc([N+](=O)[O-])c1Sc1ncnc2nc[nH]c12 | 10 | 44 | 25 | -9 | 0 | 6
CCOC(=O)[C@]12CCC=C1N(Cc1ccc(Cl)cc1Cl)C(=O)[C@H](CC(=O)N1CCN(C(=O)c3ccco3)CC1)C2 | . | -4 | 79* | 24 | -3 | .
C[C@H](CO)N1C[C@H](C)[C@H](CN(C)C(=O)C2CCCCC2)OCCCC[C@H](C)Oc2ccc(NC(=O)C3CCCCC3)cc2C1=O | -6 | 4 | 32 | -2 | 3 | 3
